# Sampled rows, rich in hits. Any-hit rate of the full collection: about 4.2%.
# V-ATPase pH = regulators of yeast V-ATPase proton transport; S. cerevisiae, pHLuorin cytosolic pH fluorescence; response, % at 10 µM; actives 0.37% (n = 350,000); in the data active = response mostly above about 7.3%, no sharp cut-off; inactive = mostly below about 5.4%; note: actives read high
# NLRP3 yeast inh = blocks the NALP3 inflammasome reconstituted in yeast; Yeast reconstituted NLRP3/ASC/caspase-1, beta-gal luminescence, 24 h; inhibition, % at 10 µM; actives 0.39% (n = 330,000);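 active = inhibition of 50% or more; inactive = inhibition below 50%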;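 note: plate controls were induced DMSO wells for no effect and uninduced yeast grown without galactose for full effect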
# TIM10 inh = growth inhibitors of TIM10 yeast strain | S. cerevisiae TIM10 strain growth, BacTiter-Glo luminescence, 24 h | inhibition, % at 10 µM | actives 1.4% (n = 330,000) | AID 463195;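 active = inhibition of 40% or more at the single tested concentration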;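 note: wild-type TIM10 isogenic control strain grown at permissive 25 °C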
# NALP1 inh = inhibitors of NALP1 inflammasome in yeast | inhibition, % at 10 µM | AID 2071 | actives 0.61% (n = 280,000) | S. cerevisiae NALP1/ASC/caspase-1 growth, X-gal OD620, 72 h; in the data active = inhibition mostly above about 24%, no sharp cut-off; inactive = mostly below about 32%
# tim10-1 inh = tim10-1 yeast growth inhibition; S. cerevisiae tim10-1 ts strain growth, BacTiter-Glo, 24 h; inhibition, % at 20 µM; actives 2.2% (n = 330,000); AID 463190;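 active = inhibition of at least 40%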;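 note: mutant grown at 25 °C; 0% = DMSO wells with yeast and 100% = wells holding no yeast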
# tim23-1 inh = growth inhibitors of tim23-1 mutant yeast | actives 1.3% (n = 330,000) | inhibition, % at 20 µM | S. cerevisiae tim23-1 growth, BacTiter-Glo luminescence, 24 h | AID 463212;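 active = growth inhibition of the mutant yeast at or above 50%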;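 note: temperature-sensitive mutant grown at 25 °C; plate controls were DMSO-treated mutant yeast for no effect and medium wells lacking yeast for full effect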
# NALP3 yeast conf = confirmation of NALP3 inhibitors in yeast; shares compounds with NLRP3 yeast inh; yeast expressing human NALP3, luminescence; inhibition, % at 10 µM; actives 81% (n = 1,300); AID 435006; in the data active = inhibition above about 48%
# Casp1-ASC yeast = counter-screen for NALP3 inhibitors: yeast caspase-1-ASC | shares compounds with NLRP3 yeast inh | yeast expressing Caspase-1-ASC, luminescence counter screen | inhibition, % at 10 µM | actives 66% (n = 1,000)
# NALP3 yeast rt = yeast NALP3 inhibition, confirmed on retest; shares compounds with NLRP3 yeast inh; yeast expressing human NALP3, luminescence read-out; inhibition, % at 10 µM; actives 53% (n = 1,000)
# Starred values were filed as active, the others as inactive; x = no result given; ! = not confirmed by another sample. Cut-off read from the data, not from the text of the source, unless noted: active = inhibition above about 50%; inactive = the rest.
SMILES,V-ATPase pH,NLRP3 yeast inh,TIM10 inh,NALP1 inh,tim10-1 inh,tim23-1 inh,NALP3 yeast conf,Casp1-ASC yeast,NALP3 yeast rt
O=C(Nc1ccc(S(=O)(=O)Nc2nccs2)cc1)c1c(F)c(F)c(F)c(F)c1F,0,14,1,-20,7,-1,x,x,x
O=C(c1ccc(F)cc1)n1ccc(-c2cnc(-c3ccccc3)s2)n1,-1,73*,1,5,-6,19,57*,12,-1
Cn1c(-c2ccccc2)cc2c3no[n+]([O-])c3ccc21,0,53*,11,20,-46,5,61*,63*,59*
Cc1cccc(NC(=O)C2(c3ccccc3)CC2(Cl)Cl)c1 (configuration not stated),5,-3,23,-8,39,26,x,x,x
O=c1cc(-c2ccc(O)cc2)oc2ccc3ccccc3c12,0,61*,18,x,33,49,81*,58*,54*
O=C(CC1Sc2ncnn2C1=O)Nc1ccc(Cl)cc1 (configuration not stated),x,-2,17,27,22,15,x,x,x
Cc1ccc(C(=O)Nc2cccc(NC(=O)CN3CCCCC3)c2)cc1,-3,30,-2,18,-7,10,x,x,x
FC(F)(F)c1nc(-c2ccncc2)ncc1-c1nnnn1-c1ccccc1,0,15,-15,20,11,9,x,x,x
COc1ccccc1-c1sc2cc3c(cc2c1-c1ccc(OCCN2CCCCC2)cc1)OCO3,9,64*,21,x,-2,44,49*,46,43
Cc1ccc2oc(C(=O)N3CCCCCC3)c(C)c2c1,-3,53*,-15,-13,8,33,62*,59*,52*
COc1ccccc1CN(C)C(=O)COC(=O)c1ccc(Cl)nc1,4,18,-22,x,-6,2,x,x,x
Cc1cc(N2CCCC2)ccc1/C=C1\NC(=S)N(C)C1=O,0,51*,38,3,16,19,50*,50*,47
O=C(NCCCN1CCOCC1)C(=O)NCc1ccc(Cl)cc1,1,-18,-8,13,6,-7,x,x,x
O=C(COC(=O)c1cnccn1)Nc1cc(S(=O)(=O)N2CCOCC2)ccc1Cl,-1,12,-3,x,2,6,x,x,x
O=C(CSc1nc2ccccc2c(=O)n1-c1ccc(F)cc1)NCc1ccco1,-1,-11,14,7,21,19,x,x,x
COCCN1CCN(C(=O)c2cc(COc3ccc(F)c(F)c3)on2)CC1,-1,9,1,17,21,8,x,x,x
COc1ccc(CN2CCSc3sccc3C2=O)cc1,6,61*,8,-17,-5,15,71*,69*,65*
COC(=O)[C@@]1(C)[C@H]2C(=O)N(Cc3ccccc3)C(=O)[C@H]2[C@H]2CN=C(SCc3ccc(C#N)cc3)N21,2,x,7,x,19,44,x,x,x
O=S(=O)(c1ccc(Br)s1)N1CCN(c2ccc(F)cc2)CC1,0,55*,-3,-37,20,22,65*,27,27
CCSc1nnc(NC(=O)c2ccccn2)s1,0,55*,17,24,32,6,61*,x,x
COC(=O)c1cc(C(=O)c2cccc(Cl)c2Cl)cn1C,-2,61*,-10,4,0,17,73*,63*,46
Cc1ccccc1C(=O)Nc1nnc(-c2ccco2)s1,0,62*,-21,22,-13,6,49*,48,38
O=C(CN1CCCCC1)Nc1nnc(-c2ccccc2)s1,0,27,-13,-12,12,4,x,x,x
O=C(NC1CCCCC1)c1noc2c1CCCCC2,-1,51*,-2,52,14,25,67*,54*,50
Brc1ccc(-c2cn3c(n2)SCC3)cc1,-1,59*,0,15,-26,41,64*,63*,61*
SMILES,V-ATPase pH,NLRP3 yeast inh,TIM10 inh,NALP1 inh,tim10-1 inh,tim23-1 inh,NALP3 yeast conf,Casp1-ASC yeast,NALP3 yeast rt
Cc1ccc(O)c(C=Nc2cc(C)ccc2O)c1,3,7,-8,27,5,16,x,x,x
O=C(NCCNCCO)c1c(O)c2cccc3c2n(c1=O)CCC3,0,53*,13,14,1,11,63*,36,34
CCC(=O)N1CCc2cc(S(=O)(=O)N3CCN(c4ccccc4)CC3)ccc21,-3,11,5,6,7,6,x,x,x
Cc1cc(OCCCC(=O)Nc2cccc(-n3cnnn3)c2)ccc1Cl,0,8,12,2,13,-1,x,x,x
CC(C)C(=O)NNC(=O)c1c(O)c2ccccc2[nH]c1=O,4,7,14,x,-59,3,x,x,x
COc1ccc(NC(=O)c2c(C)noc2C(C)C)cc1S(=O)(=O)N1CCCCC1,-5,6,1,x,0,-3,x,x,x
OC(c1ccc(Cl)cc1)c1nccc2ccccc12 (configuration not stated),0,58*,-5,12,24,22,67*,65*,47
O=C(Cc1cccc(NC(=O)C2CCCN(C(=O)CCc3ccccc3)C2)c1)Nc1ccc(C(=O)N2CCOCC2)cc1 (configuration not stated),-4,x,x,x,x,x,x,x,x
C=CCN1C(=O)C(CC(=O)NCC)SC1=Nc1ccccc1CC (configuration not stated),-5,6,7,11,14,19,x,x,x
Oc1cccc(-c2nc3ccccc3s2)c1,4,73*,29,11,34,47,84*,82*,69*
CN(C)c1ccc(/C=C2\Oc3ccc(C#Cc4cccc(N)c4)cc3C2=O)cc1,-9,0,8,x,9,19,x,x,x
CN1CCc2cccc3c2[C@H]1Cc1ccc(O)c(O)c1-3,1,52*!,-17,101*,1,-10,59*,24,28
Clc1ccc(-c2onc3c2CCCC3)cc1,1,7,1,20,-7,18,x,x,x
COc1cccc(NC(=O)c2cnc(SC)nc2)c1,-3,69*,-4,11,2,12,72*,68*,58*
O=C(COC(=O)COc1ccccc1)Nc1ncc([N+](=O)[O-])s1,1,16,10,x,-5,-2,x,x,x
COC(=O)C1CC(C(=O)OC)C2C(C(=O)OC)CC(C(=O)OC)C12 (configuration not stated),3,x,x,x,x,x,x,x,x
COc1ccc2nc(SCC(=O)NC3CCCC3)c(C)cc2c1,-1,58*,16,14,5,2,71*,53*,49
CCSc1nnc(NC(=O)c2ccccc2C)s1,-1,57*,17,6,12,41,48,x,x
Cc1ccc2c(c1)c1c3n2CCCNC3CCC1 (configuration not stated),3,4,1,66,14,19,x,x,x

# Source: PubChem
